From PubChem BioAssay (Tox21)
Results filed as inconclusive are left out. Entries that show only a call come without a potency. The source made the active and inactive calls. Unless noted, calls come from the whole dose curve; as a rule, active = well fitted curve in the direction sought with a large enough effect in the repeat runs; inconclusive = weak or mixed curves; inactive = no such curve, though single readings can be large; an effect the other way counts as inactive or inconclusive.

How the values were obtained:
[1] = target: Acetylcholinesterase (Homo sapiens) (UniProt P22303); test: Acetylcholinesterase (AChE) small molecule antagonists: enzyme-based qHTS assay with human liver microsomes (AID 1347399; calls by dose curve; note: nearly all actives have a fitted effect of over 60% in size); conditions: Potency: qHTS inhibition; outcome: qHTS inhibition
Method in brief: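 Recombinant human AChE (50 mU/mL in the enzyme mix) and human liver microsomes (0.25 mg/mL final) were preincubated with compound and NADPH (0.25 mg/mL final) for 30 min at 37 C. Acetylthiocholine/DTNB was then added; thiocholine was read colorimetrically after 10 min at room temperature.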

[2] = target: Cytochrome P450 2C19 (Homo sapiens) (UniProt P33261); test: Cytochrome P450 Family 2 Subfamily C Member 19 (CYP2C19) small molecule antagonists: luciferase reporter qHTS assay (AID 1671197); note: series mostly up to about 120 µM; nearly all actives have a fitted effect of over 65% in size
Method in brief: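 Light output is proportional to CYP2C19 activity: proluciferin substrate is converted to luciferin, then detected by a luciferin detection reagent that also stops the 1 h, 37C NADPH-driven reaction. Ketoconazole serves as positive control.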

[3] = target: Cytochrome P450 2C9 (Homo sapiens) (UniProt P11712); test: Cytochrome P450 Family 2 Subfamily C Member 9 (CYP2C9) small molecule antagonists: luciferase reporter qHTS assay (AID 1671198); note: nearly all actives have a fitted effect of over 50% in size; note: potency is the fitted concentration of half-maximal effect
Method in brief: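 CYP2C9 activity was measured with a P450-Glo proluciferin substrate. Enzyme–substrate mix was held with compound for 10 min at room temperature, then NADPH regeneration solution was added for 1 h at 37C. Luciferin product was read as luminescence.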

[4] = target: Cytochrome P450 1A2 (Homo sapiens) (UniProt P05177); test: Cytochrome P450 Family 1 Subfamily A Member 2 (CYP1A2) small molecule antagonists: luciferase reporter qHTS assay (AID 1671199); note: series mostly up to about 120 µM; nearly all actives have a fitted effect of over 50% in size
Method in brief: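 Enzymatic CYP1A2 assay, human, luminescent: 10 min compound–enzyme–substrate preincubation, 1 h NADPH-dependent turnover, 20 min detection step, room temperature throughout. Reduced light indicates lower CYP1A2 activity.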

[5] = target: Cytochrome P450 3A4 (Homo sapiens) (UniProt P08684); test: Cytochrome P450 Family 3 Subfamily A Member 4 (CYP3A4) small molecule antagonists: luciferase reporter qHTS assay (AID 1671201); note: series mostly up to about 120 µM; nearly all actives have a fitted effect of over 50% in size
Method in brief: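 qHTS, 1536-well. CYP3A4 + proluciferin substrate, cpd 10 min RT → NADPH regen 1 h RT → detection reagent 20 min → luminescence (RLU). Ketoconazole positive control.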

[6] = target: Voltage-gated inwardly rectifying potassium channel KCNH2 (Homo sapiens) (UniProt Q12809); test: Human Ether-a-go-go-Related Gene (hERG) channel small molecule antagonists: fluorescence cell-based qHTS assay (AID 1671200);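 note: hERG-expressing U2OS cells given a thallium stimulus after FluxOR II dye loading; series mostly up to about 77 µM; nearly all actives have a fitted effect of over 50% in size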
Method in brief: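 Fluorescence at 540 nm emission (480 nm excitation) was recorded kinetically for 2 min at 1-second intervals once the thallium-containing stimulus reached cells previously loaded with FluxOR II dye.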

Chain of Cytochrome P450 1A2 (Homo sapiens) (P05177 whole entry, looked up): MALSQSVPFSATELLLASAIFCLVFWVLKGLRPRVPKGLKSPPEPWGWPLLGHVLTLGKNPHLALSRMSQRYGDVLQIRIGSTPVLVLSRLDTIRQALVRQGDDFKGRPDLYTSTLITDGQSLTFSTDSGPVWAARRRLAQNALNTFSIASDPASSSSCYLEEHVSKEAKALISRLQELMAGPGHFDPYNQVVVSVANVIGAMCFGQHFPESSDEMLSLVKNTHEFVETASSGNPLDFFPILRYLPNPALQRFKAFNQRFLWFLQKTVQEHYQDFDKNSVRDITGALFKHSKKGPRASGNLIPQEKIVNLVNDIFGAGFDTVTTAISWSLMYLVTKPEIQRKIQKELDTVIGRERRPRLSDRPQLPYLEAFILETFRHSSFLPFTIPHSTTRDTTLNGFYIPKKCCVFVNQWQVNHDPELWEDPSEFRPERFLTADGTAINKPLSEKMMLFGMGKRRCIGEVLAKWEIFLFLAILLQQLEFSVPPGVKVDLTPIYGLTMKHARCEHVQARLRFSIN
Chain of Cytochrome P450 3A4 (Homo sapiens) (P08684 whole entry, looked up): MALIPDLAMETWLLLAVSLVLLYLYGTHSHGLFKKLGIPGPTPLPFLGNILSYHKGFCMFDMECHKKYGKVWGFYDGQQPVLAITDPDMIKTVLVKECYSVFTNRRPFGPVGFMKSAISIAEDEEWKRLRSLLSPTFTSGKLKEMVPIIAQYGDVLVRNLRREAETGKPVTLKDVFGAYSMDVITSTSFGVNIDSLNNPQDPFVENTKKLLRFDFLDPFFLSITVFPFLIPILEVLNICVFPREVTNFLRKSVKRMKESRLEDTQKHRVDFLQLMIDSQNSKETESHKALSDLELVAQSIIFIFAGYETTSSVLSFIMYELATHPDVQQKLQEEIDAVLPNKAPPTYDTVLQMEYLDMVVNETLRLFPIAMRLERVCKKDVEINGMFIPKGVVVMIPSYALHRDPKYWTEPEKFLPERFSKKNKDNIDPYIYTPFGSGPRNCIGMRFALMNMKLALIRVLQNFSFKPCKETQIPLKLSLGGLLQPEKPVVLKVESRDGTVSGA
Chain of Acetylcholinesterase (Homo sapiens) (P22303 whole entry, looked up): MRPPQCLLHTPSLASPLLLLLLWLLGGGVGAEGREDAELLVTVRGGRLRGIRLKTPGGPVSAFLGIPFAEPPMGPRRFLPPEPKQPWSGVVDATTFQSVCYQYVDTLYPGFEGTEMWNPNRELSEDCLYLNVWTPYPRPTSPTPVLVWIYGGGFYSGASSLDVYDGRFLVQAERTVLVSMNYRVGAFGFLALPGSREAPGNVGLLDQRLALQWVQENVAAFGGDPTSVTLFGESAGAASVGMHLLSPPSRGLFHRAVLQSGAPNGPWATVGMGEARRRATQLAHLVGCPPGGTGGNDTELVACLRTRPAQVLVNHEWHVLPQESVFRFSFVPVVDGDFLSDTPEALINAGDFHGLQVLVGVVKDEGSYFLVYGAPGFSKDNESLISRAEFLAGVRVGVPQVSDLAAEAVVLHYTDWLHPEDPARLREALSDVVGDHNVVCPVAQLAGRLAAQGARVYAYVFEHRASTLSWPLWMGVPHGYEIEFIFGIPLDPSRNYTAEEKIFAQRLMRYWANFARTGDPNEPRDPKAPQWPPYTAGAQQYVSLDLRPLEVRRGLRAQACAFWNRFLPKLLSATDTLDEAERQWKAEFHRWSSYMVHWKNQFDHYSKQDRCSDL
Chain of Cytochrome P450 2C19 (Homo sapiens) (P33261 whole entry, looked up): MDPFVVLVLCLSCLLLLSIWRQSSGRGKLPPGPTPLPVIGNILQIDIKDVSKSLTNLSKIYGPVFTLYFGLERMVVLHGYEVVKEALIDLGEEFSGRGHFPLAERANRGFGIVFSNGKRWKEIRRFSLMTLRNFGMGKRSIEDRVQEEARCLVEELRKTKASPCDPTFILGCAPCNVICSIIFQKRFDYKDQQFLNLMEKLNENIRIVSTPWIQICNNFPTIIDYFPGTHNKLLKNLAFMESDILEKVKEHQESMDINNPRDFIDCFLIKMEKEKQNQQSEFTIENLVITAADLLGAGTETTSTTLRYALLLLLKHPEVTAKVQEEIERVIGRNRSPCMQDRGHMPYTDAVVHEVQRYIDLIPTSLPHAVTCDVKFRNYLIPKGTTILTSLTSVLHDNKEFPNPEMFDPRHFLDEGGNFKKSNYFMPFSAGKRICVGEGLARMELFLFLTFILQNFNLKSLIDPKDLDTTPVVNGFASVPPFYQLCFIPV
Chain of Voltage-gated inwardly rectifying potassium channel KCNH2 (Homo sapiens) (Q12809 whole entry, looked up): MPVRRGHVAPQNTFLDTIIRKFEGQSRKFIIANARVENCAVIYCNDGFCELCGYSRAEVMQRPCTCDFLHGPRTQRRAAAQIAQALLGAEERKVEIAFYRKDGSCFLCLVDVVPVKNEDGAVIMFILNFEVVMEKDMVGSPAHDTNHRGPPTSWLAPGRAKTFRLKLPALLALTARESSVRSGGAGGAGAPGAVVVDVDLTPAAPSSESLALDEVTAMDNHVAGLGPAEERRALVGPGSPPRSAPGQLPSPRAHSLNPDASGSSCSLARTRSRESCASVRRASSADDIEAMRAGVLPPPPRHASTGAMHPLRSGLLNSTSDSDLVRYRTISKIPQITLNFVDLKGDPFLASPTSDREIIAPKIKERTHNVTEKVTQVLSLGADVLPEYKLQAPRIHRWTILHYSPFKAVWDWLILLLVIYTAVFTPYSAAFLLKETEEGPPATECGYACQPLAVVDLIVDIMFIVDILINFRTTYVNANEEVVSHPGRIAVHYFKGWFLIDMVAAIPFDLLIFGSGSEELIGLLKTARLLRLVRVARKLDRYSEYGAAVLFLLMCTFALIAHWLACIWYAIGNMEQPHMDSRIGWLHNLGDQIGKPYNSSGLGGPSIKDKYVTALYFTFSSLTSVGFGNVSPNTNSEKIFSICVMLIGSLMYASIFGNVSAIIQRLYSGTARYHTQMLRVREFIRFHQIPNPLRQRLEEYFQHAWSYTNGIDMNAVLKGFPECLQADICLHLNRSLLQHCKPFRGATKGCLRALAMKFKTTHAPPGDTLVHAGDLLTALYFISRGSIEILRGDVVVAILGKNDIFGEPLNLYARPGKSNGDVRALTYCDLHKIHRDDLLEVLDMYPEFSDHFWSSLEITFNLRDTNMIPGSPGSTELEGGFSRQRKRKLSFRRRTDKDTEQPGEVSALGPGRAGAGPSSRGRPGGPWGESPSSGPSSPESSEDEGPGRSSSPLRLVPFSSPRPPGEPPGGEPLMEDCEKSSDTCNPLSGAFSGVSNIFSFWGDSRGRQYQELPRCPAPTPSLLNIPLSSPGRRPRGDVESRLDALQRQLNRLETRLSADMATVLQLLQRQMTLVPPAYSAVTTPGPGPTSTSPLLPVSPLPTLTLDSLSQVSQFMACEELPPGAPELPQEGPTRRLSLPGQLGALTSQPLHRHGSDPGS
Chain of Cytochrome P450 2C9 (Homo sapiens) (P11712 whole entry, looked up): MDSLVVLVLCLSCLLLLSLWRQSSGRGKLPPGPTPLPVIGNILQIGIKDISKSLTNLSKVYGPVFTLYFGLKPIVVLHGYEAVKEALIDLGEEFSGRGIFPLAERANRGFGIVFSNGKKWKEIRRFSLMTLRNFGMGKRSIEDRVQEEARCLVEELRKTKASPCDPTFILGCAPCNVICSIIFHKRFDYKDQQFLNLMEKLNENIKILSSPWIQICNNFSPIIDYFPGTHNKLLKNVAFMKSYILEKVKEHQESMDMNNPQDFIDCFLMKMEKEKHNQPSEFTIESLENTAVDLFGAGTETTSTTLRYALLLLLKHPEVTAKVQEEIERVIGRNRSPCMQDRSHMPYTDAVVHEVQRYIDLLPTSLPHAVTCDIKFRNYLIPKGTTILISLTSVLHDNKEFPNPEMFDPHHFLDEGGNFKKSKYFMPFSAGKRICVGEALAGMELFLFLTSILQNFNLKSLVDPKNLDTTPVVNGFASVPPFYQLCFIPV

SMILES | Potency [1] | Potency [2] | Potency [3] | Potency [4] | Potency [5] | Potency [6]
C[C@]12CC[C@H]3[C@@H](CCC4=CC(=O)CC[C@@H]43)[C@@H]1CC[C@@H]2OC(=O)CCc1ccccc1 | inactive | inactive | 30.9 µM (active) | inactive | inactive | –
CC(C)(C)NCC(O)c1cc(Cl)c(N)c(C(F)(F)F)c1 (stereo not drawn) | inactive | inactive | inactive | inactive | inactive | inactive
CC(CC(C(N)=O)(c1ccccc1)c1ccccc1)N(C)C (stereo not drawn) | inactive | inactive | inactive | inactive | inactive | inactive
CN[C@@H](C)[C@H](O)c1ccccc1 | inactive | inactive | inactive | inactive | inactive | inactive
